Screening results deposited in PubChem BioAssay by National Center for Advancing Translational Sciences (NCATS).
The entries come from a sample that favours hits as a whole.
Giardia FBPA inh-1: qHTS Assay for Inhibitors of Fructose-1,6-bisphosphate Aldolase from Giardia Lamblia. purified Giardia FBPA. Potency, µM (doses to about 59.6 µM), inactives show top-dose activity, negative = inhibition, most hits filed as inhibitors. 290,000 tested, 0.71% active; further: potency means the concentration at half of the fitted maximal effect; on the % scale 0 is the no-effect control and ±100 the full control effect; nearly all actives have a fitted effect of over 55% in size
Target sequence (A8B2U2 whole entry, looked up): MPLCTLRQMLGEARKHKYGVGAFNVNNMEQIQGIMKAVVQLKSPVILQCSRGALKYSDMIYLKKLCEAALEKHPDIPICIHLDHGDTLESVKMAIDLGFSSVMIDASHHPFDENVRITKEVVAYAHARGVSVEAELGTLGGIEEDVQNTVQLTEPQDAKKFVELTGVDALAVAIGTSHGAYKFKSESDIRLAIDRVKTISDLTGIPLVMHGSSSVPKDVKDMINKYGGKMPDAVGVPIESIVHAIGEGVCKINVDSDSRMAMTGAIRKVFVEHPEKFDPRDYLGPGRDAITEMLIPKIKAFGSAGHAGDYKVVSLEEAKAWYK
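Giardia FBPA (40 nM reagent) was preincubated 10 min at RT with compound (up to 57.5 uM final), then substrate plus GAPDH/TPI/NAD/arsenate coupling system with diaphorase/resazurin was added; resorufin fluorescence (525/598 nm) was read after 20 min.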
Shiga inhibitor: A qHTS for Small Molecule Inhibitors of Shiga Toxin; Vero cells, Shiga toxin protein synthesis inhibition reporter; inhibition, % at 38.7 µM; 290,000 tested, 9.2% active; AID 2315, 2010; in the data active means inhibition mostly above about 28%, no sharp cut-off; inactive means mostly below about 43%; further: 0% is about no effect
Cycloheximide cs: Cycloheximide Counterscreen for Small Molecule Inhibitors of Shiga Toxin; cell reporter, cycloheximide protein synthesis inhibition counterscreen; max response, %; 300,000 tested, 12% active; in the data active means max response mostly above about 13%, no sharp cut-off; inactive means mostly below about 14%; further: read at 38.3 µM for the half of the compounds with a filed dose; 0% is about no effect
Tb PYK inh: qHTS of Trypanosoma Brucei Inhibitors. TbPYK enzyme, Kinase-Glo Plus ATP luminescence, 45 min. pyruvate kinase (Trypanosoma brucei), Q57TT1. Potency, µM (titrated, usually from 76.8 µM), without a hit: at the highest dose activity, negative = inhibition, actives largely listed as inhibitors. 410,000 tested, 0.12% active. AID 624173, 2012; further: potency means the concentration at half of the fitted maximal effect; on the % scale 0 is the no-effect control and ±100 the full control effect; nearly all actives have a fitted effect of over 50% in size
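Screened from lowest to highest concentration, compounds were pinned into TbPYK/substrate mixtures, and ADP (130 uM final) was added. Plates sat at room temperature for 45 min prior to Kinase-Glo Plus detection by luminescence.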
LmPK inh: qHTS Assay for Inhibitors of Leishmania Mexicana Pyruvate Kinase (LmPK); Q27686; purified LmPK, Kinase-Glo ATP luminescence, 1 h; Potency, µM (doses to about 57.5 µM), for inactives: at the highest dose activity change, negative = inhibition, hits mostly inhibitors; 290,000 tested, 0.37% active; AID 1721, 2009; further: potency means the concentration at half of the fitted maximal effect; on the % scale 0 is the no-effect control and ±100 the full control effect
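Pyruvate kinase activity monitored as ATP production (luciferase luminescence). Conditions: 0.1 nM enzyme, 0.5 mM PEP, 0.1 mM ADP, 1 h, RT; normalized against uninhibited and no-enzyme wells.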
RE007 growth inh: qHTS Assay for Inhibitors of the HIV-1 protein Vpr. S. pombe RE007 Vpr strain, BacTiter-Glo ATP luminescence, 24 h. Potency, µM (series often up to 92.2 µM), inactives show at the top dose activity change, negative = less growth, most hits filed as inhibitors. 360,000 tested, 0.21% active. AID 651644, 2012; active means well fitted falling curve with a large enough effect; inconclusive means small, poorly fitted or top-dose-only effect; inactive means no such curve, though single readings can be large or run the other way; further: potency means the concentration at half of the fitted maximal effect; on the % scale 0 is the no-effect control and ±100 the full control effect; nearly all actives have a fitted effect of over 50% in size
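Fission yeast strain RE007, carrying one chromosomally integrated HIV-1 vpr copy, was seeded at OD 0.01 in PMG+AL medium with 23 nL pinned compound. After 24 h at 30 °C and 99% humidity, viability was read by BacTiter-Glo luminescence.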
Giardia growth: qHTS Assay for Inhibitors of Fructose-1,6-bisphosphate Aldolase from Giardia Lamblia: Giardia lamblia growth inhibition | 1,500 tested, 5% active | Giardia lamblia trophozoite growth inhibition | Potency, µM (titrated, usually from 57.5 µM), for the others: top-dose activity change, negative = inhibition, usual class: inhibitors | shares compounds with Giardia FBPA inh-1;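 further: potency means the concentration at half of the fitted maximal effect; trophozoites exposed to compound for 48 h at 37 °C; on the % scale 0 is the no-effect control and ±100 the full control effect; nearly all actives have a fitted effect of over 70% in size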
Mammal cell tox: qHTS Assay for Inhibitors of Fructose-1,6-bisphosphate Aldolase from Giardia Lamblia: Mammalian cellular toxicity. AID 2786, 2010. shares compounds with Giardia FBPA inh-1. Potency, µM (highest dose often 57.5 µM), without a hit: at the highest dose viability change, negative = toxicity, actives largely listed as inhibitors. mammalian cell viability counter-screen, qHTS. 1,500 tested, 4% active;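 further: Chinese hamster ovary cells used as mammalian cytotoxicity surrogate; viability measured as cellular ATP by luminescence; potency means the concentration at half of the fitted maximal effect; compound exposure lasted 48 h before reading; on the % scale 0 is the no-effect control and ±100 the full control effect; nearly all actives have a fitted effect of over 60% in size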
Giardia FBPA inh-2: qHTS Assay for Inhibitors of Fructose-1,6-bisphosphate Aldolase from Giardia Lamblia: Primary screen confirmation; shares compounds with Giardia FBPA inh-1; AID 2787, 2010; purified Giardia aldolase enzyme activity, qHTS; 1,500 tested, 5% active; Potency, µM (top dose mostly 57.5 µM), without a hit: at the top dose activity change, negative = inhibition, hits mostly inhibitors; further: potency means the concentration at half of the fitted maximal effect; on the % scale 0 is the no-effect control and ±100 the full control effect; nearly all actives have a fitted effect of over 45% in size
Rabbit FBPA inh: qHTS Assay for Inhibitors of Fructose-1,6-bisphosphate Aldolase from Giardia Lamblia: Rabbit FBPA Selectivity; Potency, µM (series often up to 57.5 µM), for inactives: at the top dose activity, negative = inhibition, usual class: inhibitors; AID 2794, 2010; 1,500 tested, 4% active; shares compounds with Giardia FBPA inh-1; Rabbit muscle FBPA enzyme inhibition, selectivity counter-screen; further: potency means the concentration at half of the fitted maximal effect; on the % scale 0 is the no-effect control and ±100 the full control effect; nearly all actives have a fitted effect of over 60% in size
Target sequence (P00883 whole entry, looked up): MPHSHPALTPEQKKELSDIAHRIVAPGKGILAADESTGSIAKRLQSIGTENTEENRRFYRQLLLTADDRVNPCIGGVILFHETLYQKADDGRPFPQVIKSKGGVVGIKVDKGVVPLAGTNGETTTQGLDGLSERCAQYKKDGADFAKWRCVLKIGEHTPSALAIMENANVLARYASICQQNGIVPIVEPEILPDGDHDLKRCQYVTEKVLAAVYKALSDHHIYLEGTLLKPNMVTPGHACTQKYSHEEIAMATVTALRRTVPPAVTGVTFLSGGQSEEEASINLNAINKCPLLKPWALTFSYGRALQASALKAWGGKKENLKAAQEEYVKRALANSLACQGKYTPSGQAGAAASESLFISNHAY
GAPDH coupling: qHTS Assay for Inhibitors of Fructose-1,6-bisphosphate Aldolase from Giardia Lamblia: Coupling assay counterscreen confirmation. shares compounds with Giardia FBPA inh-1. GAPDH coupling enzyme counterscreen, biochemical, qHTS. Potency, µM (doses to about 57.5 µM), for inactives: at the highest dose activity change, negative = inhibition, most hits filed as inhibitors. 1,500 tested, 6% active. AID 2795, 2010; further: potency means the concentration at half of the fitted maximal effect; on the % scale 0 is the no-effect control and ±100 the full control effect; nearly all actives have a fitted effect of over 55% in size
* marks the source's active call; other numbers are inactive results; ? = inconclusive; / = not tested or not shown; [ ] = dose if it differs, or a comment. Unless noted, the call rests on the fitted dose curve; in most records, active means well fitted curve in the direction sought with a large enough effect; inconclusive means small, poorly fitted or top-dose-only effect, or another doubt; inactive means no such curve, though single readings can be large; an effect the other way counts as inactive or inconclusive.

SMILES	Giardia FBPA inh-1	Shiga inhibitor	Cycloheximide cs	Tb PYK inh	LmPK inh	RE007 growth inh	Giardia growth	Mammal cell tox	Giardia FBPA inh-2	Rabbit FBPA inh	GAPDH coupling
Cc1c(C(=O)O)c(C(=O)O)nc2ccc(N3CCOCC3)cc12	11µM*	-6	7	/	0%	/	25%	8%	?	-21%	?
COc1ccc(/C=N/NC2=NS(=O)(=O)c3ccccc32)cc1OC	10µM*	-13	-2	-3%	7%	3%	11%[10.4 µM]	27%	13%	12%	-7%
COc1ccc(CNC(=O)C/C(C)=N/NC(=O)c2cc(OC)cc(OC)c2)cc1	-14%	-7	-3	/	4%	/	/	/	/	/	/
COc1ccc(NS(=O)(=O)c2c(C)cc(C)cc2C)cn1	?	-21	4	0%	-11%	-2%	-13%[38.3 µM]	1%	-17%	-20%	-20%
O=C(O)c1cc(-c2cc(C(=O)O)c3ccccc3n2)nc2ccccc12	2.5µM*	-4	-3	/	1%	/	-13%[38.3 µM]	-11%	-2%	4%	-6%
S=C(Nc1cccc(Cl)c1)Nc1cccc2cnccc12	0.25µM*	56*	47*	-24%	5%	-35%	12%[38.3 µM]	10%	?	?	25µM*
O=C(NCCS(=O)(=O)N1CCN(c2ccccc2F)CC1)C(c1ccccc1)c1ccccc1	/	/	/	6%	/	/	/	/	/	/	/
O=C(NC(=S)N1CCN(C/C=C/c2ccccc2)CC1)c1ccc(Cl)nc1	7.9µM*	-10	-1	-18%	4%	1%	-14%[38.3 µM]	?	-2%	4%	-8%
CN(C)S(=O)(=O)c1ccc(NC(=S)NC(=O)c2ccc(Br)o2)cc1	16µM*	0	5	/	-6%	/	3%[10.4 µM]	-8%	1%	7%	15%
COc1ccccc1NC(=O)NC(N)=O	-2%	-2	3	1%	1%	-8%	/	/	/	/	/
CC(=O)NCCc1nc2cc(NC(=O)c3cccs3)ccc2n1C	-1%	23	22	2%	-10%	2%	/	/	/	/	/
CCOC(=O)c1c(NC(=O)CN(C)C2CCN(C)CC2)sc(C(=O)Nc2ccccc2)c1C	20µM*	10	8	16%	1%	2%	?	-13%	2%	5%	7%
Cc1cc(C(=O)CSc2nnc(-c3ccc(F)cc3)o2)c(C)n1CC1CCCO1 (stereo unspecified)	-18%	15	10	-6%	-1%	-12%	/	/	/	/	/
CC(C)=NOC(=O)c1ccc(-c2ccccc2)cc1	5%	30	9	-13%	-14%	-18%	/	/	/	/	/
Cc1nc(-c2ccccc2O)n(S(=O)(=O)N(C)C)n1	4%	8	-1	3%	3%	-10%	/	/	/	/	/
O=C(N1CCc2ccc(S(=O)(=O)N3CCN(S(=O)(=O)c4ccc5c(c4)OCCO5)CC3)cc2C1)C(F)(F)F	/	6	8	/	/	/	/	/	/	/	/
CCCCNC(=O)Oc1c(Br)cc2sc(=O)oc2c1Br	16µM*	-14	2	/	6%	/	-15%	11%	-5%	1%	-15%
COc1ccc(S(=O)(=O)NNC(N)=S)cc1	10µM*	3	-2	-1%	4%	5%	-1%[38.3 µM]	11%	0%	4%	8%
Cc1ccc(C(=O)Nc2ncc([N+](=O)[O-])s2)cc1	16µM*	-6	-7	-18%	?	?	?	40µM*	?	25µM*	28µM*
CC1(C)CC(NC(=S)Nc2ccc(S(N)(=O)=O)cc2)CC(C)(C)N1	8.9µM*	-12	-8	-4%	-10%	35%	18%[38.3 µM]	-2%	-7%	-4%	-3%
COc1ccc(CCNCc2cc(C)n(-c3ccc(OC)cc3)c2C)cc1	14µM*	20	-1	15%	-1%	-11%	6%[10.4 µM]	-2%	6%	-5%	1%
NS(=O)(=O)c1ccc(NC(=S)NC2CC2)cc1	?	-7	-2	2%	2%	6%	/	/	/	/	/
CC(=O)Nc1cc(OC(C)=O)c2nonc2c1OC(C)=O	0.045µM*	-18	-2	-5%	15%	-9%	?	16µM*	3.5µM*	4.5µM*	2µM*
COc1cc(OC)cc(C(=O)N2CCN(Cc3ccccc3[N+](=O)[O-])CC2)c1	18µM*	18	0	10%	-1%	21%	-1%[10.4 µM]	1%	7%	17%	6%
CC(C)Cn1c(/C=N/Nc2nc3ccccc3[nH]2)nc2ccccc21	22%	12	7	-5%	0%	-4%	/	/	/	/	/
COc1ccc(C(=O)Nc2cccc(C(=O)OCc3cc(=O)n4nc(C5CC5)sc4n3)c2)cc1	/	/	/	-3%	/	/	/	/	/	/	/
O=C(O)Cc1sc(Nc2ccc(Cl)cc2)nc1-c1cccs1	18µM*	75*	47*	-27%	-6%	-3%	15%	-5%	3%	9%	2%
CCCC(=O)Nc1ccc2nn(-c3ccc(CC)cc3)nc2c1	/	/	/	-2%	/	/	/	/	/	/	/
